Measurements as given in PubChem BioAssay AID1159580 (chemical genetic matrix, 2015).
The campaign covered roughly 5,500 compounds. About 2,000 (36%) were called active. About 18% were inconclusive and are not listed. No stated cut-off is given here; in the data, active means normalized growth mostly below about 0.91 (no sharp cut-off); inconclusive means no clear call, values can overlap the other calls; inactive means mostly above about 0.92. This is one part of the list.

Assay: chemical genetic growth profiling, strain panel (AID 1159580);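 further: tested at 20 µM; growth read once vehicle control cultures reached saturation at 30 °C; 1 = growth at the plate median or of vehicle wells; lower values mean less growth of the strain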
Settings: S. cerevisiae deletion strains, growth OD
[1] = locus YHR030C, strain SLT2, active compounds read low
[2] = locus YGR078C, strain PAC10, active compounds read low
[3] = locus YMR263W, strain SAP30, active compounds read low
[4] = locus YPL055C, strain LGE1, active compounds read low

Measured: normalized growth

COc1cc(OC)c(C(=O)CCCN2CCCC2)c(OC)c1
inactive: [1] 1.07 | locus YHR079C, strain IRE1, active compounds read low 1.04 | locus YJL095W, strain BCK1, active compounds read low 1.03 | locus YJR066W, strain TOR1, active compounds read low 0.973 | locus YLR113W, strain HOG1, active compounds read low 1.01 | locus YNL183C, strain NPR1, active compounds read low 0.973 | locus YOR231W, strain MKK1, active compounds read low 1.03 | locus YPL256C, strain CLN2, active compounds read low 1.05

O=C(OCCN1CCCCC1)c1c[nH]c2ccccc12
inactive: locus YAL040C, strain CLN3, active compounds read low 1 | locus YCL061C, strain MRC1 (second series), active compounds read low 1.01 | locus YDR363W, strain ESC2, active compounds read low 0.997 | locus YER002W, strain NOP16, active compounds read low 1.02 | [2] 1.02 | locus YGR229C, strain SMI1, active compounds read low 0.999 | [3] 0.999 | locus YMR307W, strain GAS1, active compounds read low 1.01 | locus YNL128W, strain TEP1, active compounds read low 1.01 | locus YNL175C, strain NOP13, active compounds read low 1.01 | locus YNL197C, strain WHI3, active compounds read low 1 | locus YNL224C, strain SQS1, active compounds read low 0.994 | locus YOR083W, strain WHI5 (second series), active compounds read low 1 | [4] 0.997

Cc1cc(C)c(NC(=S)NCCCN2CCOCC2)c(C)c1
inactive: locus YAL013W, strain DEP1, active compounds read low 1 | locus YBR229C, strain ROT2, active compounds read low 1.01 | locus YDL101C, strain DUN1, active compounds read low 0.992 | locus YDR150W, strain NUM1, active compounds read low 0.901 | locus YEL061C, strain CIN8, active compounds read low 1.01 | [2] 1.02 | [1] 1.07 | locus YHR087W, strain rtc3, active compounds read low 1.01 | locus YJL187C, strain SWE1, active compounds read low 1.01 | locus YJR043C, strain POL32, active compounds read low 0.986 | locus YJR075W, strain HOC1, active compounds read low 0.999 | locus YLR039C, strain RIC1, active compounds read low 1.03 | locus YLR058C, strain SHM2 (second series), active compounds read low 1.01 | locus YLR085C, strain ARP6, active compounds read low 1.05 | locus YLR262C, strain YPT6, active compounds read low 1.02 | locus YML094W, strain GIM5, active compounds read low 1 | locus YMR219W, strain ESC1, active compounds read low 1 | [3] 1.03 | locus YNL153C, strain GIM3, active compounds read low 0.992 | locus YNL298W, strain CLA4 (second series), active compounds read low 1.04 | locus YNL322C, strain KRE1, active compounds read low 1.01 | locus YNR030W, strain Alg12, active compounds read low 1.02 | [4] 0.912 | locus YPL241C, strain CIN2, active compounds read low 0.995 | locus YPR135W, strain CTF4, active compounds read low 1.01
